Compound activity as filed in PubChem.
Most compounds without a hit are left out; they make up all but 2.3% or so of the library.
CHRM1 antagonist = antagonists of human M1 muscarinic receptor; P11229; CHO-K1 hM1, Fluo-8 calcium fluorescence, ACh EC80 antagonist; inhibition, % at 3 µM; 1.3% of 360,000 active; AID 588852;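 active = percent inhibition above its own plate's cutoff, namely the mean of that plate's compound wells plus 3 SD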;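 also: peak over basal fluorescence ratio during 140 s after agonist addition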
Target sequence (P11229 whole entry, looked up): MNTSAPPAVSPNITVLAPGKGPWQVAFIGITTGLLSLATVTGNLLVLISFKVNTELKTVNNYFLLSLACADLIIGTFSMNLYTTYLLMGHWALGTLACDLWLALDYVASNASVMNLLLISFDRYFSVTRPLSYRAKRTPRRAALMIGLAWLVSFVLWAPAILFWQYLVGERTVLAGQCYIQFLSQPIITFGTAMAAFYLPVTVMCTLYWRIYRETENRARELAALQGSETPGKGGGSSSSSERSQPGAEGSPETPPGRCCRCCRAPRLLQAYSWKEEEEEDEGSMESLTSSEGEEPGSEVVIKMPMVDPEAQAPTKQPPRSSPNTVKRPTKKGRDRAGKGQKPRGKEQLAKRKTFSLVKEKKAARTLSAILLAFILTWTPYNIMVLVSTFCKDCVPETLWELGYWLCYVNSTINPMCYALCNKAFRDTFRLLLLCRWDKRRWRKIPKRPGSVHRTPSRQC
CHO-K1 Ca ag = counter-screen for M1 agonists: effect in parental CHO-K1 cells. 0.48% of 360,000 active. Fluo-8 calcium fluorescence; scaled to maximal ATP response, vehicle zero. activation, % at 3 µM; in the data active = activation above about 15%;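 also: untransfected CHO-K1 host cells lacking M1 receptor as counterscreen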
CHRM1 PAM = human CHRM1 positive allosteric modulation. P11229. CHO-K1 hM1, Fluo-8 calcium fluorescence, ACh EC20; 0% = ACh EC20, 100% = maximal ACh. activation, % at 3 µM. 0.088% of 360,000 active; in the data active = activation above about 19%, passing the limit was not always enough
M1 ag = activates human CHRM1 receptor. P11229. 0.33% of 360,000 active. CHO-K1 hM1, Fluo-8 calcium fluorescence, agonist mode; 0% DMSO, 100% acetylcholine EC100. activation, % at 3 µM;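 active = activation above the run's mean compound activation plus 3 SD, cut at about 16% in these data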;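 also: peak over basal fluorescence ratio within a 140 s kinetic read after compound addition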
CHO-K1 Ca antag = nonselective inhibitor or artifact in parental CHO-K1 cells; inhibition, % at 3 µM; ATP-induced calcium, Fluo-8 fluorescence; 0.6% of 360,000 active;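 active = inhibition above a per-plate cutoff, the plate's mean sample inhibition plus 3 SD, cut at about 24% in these data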
M1 PAM parental = M1 PAM counterscreen hit in parental CHO-K1 cells | ATP EC20, Fluo-8 calcium fluorescence; 0% at ATP EC20, 100% at ATP max | activation, % at 3 µM | 0.02% of 360,000 active | AID 602247;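 active = activation above the run cutoff, the mean activation of all test compounds plus 3 SD, cut at about 40% in these data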;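 also: peak over basal fluorescence ratio in a 140 s read after ATP addition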
Large screens that a line does not name were inactive.

O=C(Nc1ccccc1)N1CCCC(c2nc(-c3ccc(F)cc3)no2)C1 (stereo not drawn)	none
CCc1nc2ccc(C(=O)Nc3cccc(OCC(=O)N(C)C)c3)cn2c1N(C)Cc1cc2ccccc2s1	CHRM1 antagonist 50
CC1(C)CC(=O)c2c(O)cc(OCc3ccc(Br)cc3)cc2O1	none
COc1cc(C(=O)NC(CCSC)C(=O)OCc2cc([N+](=O)[O-])cc3c2OCOC3)cc(OC)c1OC (stereo not drawn)	CHRM1 antagonist 26
O=C(NN=Cc1ccc(Cl)cc1Cl)C1CC1	none
O=C(COC(=O)c1ccc(Br)o1)Nc1ccc2c(c1)OCCO2	CHRM1 PAM 27.5
O=[N+]([O-])c1ccc(C=CC=Cc2ccccc2)cc1	none
CCN1/C(=C/C=C/C=C/C=C/c2sc3ccccc3[n+]2CC)Sc2ccccc21	none
c1ccc(-c2nn3c(C4CCCCC4)nnc3s2)nc1	none
CCCc1cc(=O)oc2cc(OC(C)C(=O)NCC3CCC(C(=O)O)CC3)ccc12 (stereo not drawn)	CHO-K1 Ca antag 26.6
CC1CCN(S(=O)(=O)c2cc(C(=O)N3CCN(c4ccccc4)CC3)ccc2Br)CC1	none
CCOC(=O)[C@]12CCC=C1N(CCC1=CCCCC1)C(=O)[C@H](CC(=O)N1CCCCC1)C2	none (no result: CHRM1 antagonist, CHRM1 PAM, M1 ag)
CC(C)C(C(=O)Nc1nccs1)c1ccc(Cl)cc1 (stereo not drawn)	none
Cc1cccc(NC(=O)CN2C(=O)S/C(=C\c3cc(C)n(C)c3C)C2=O)c1	none
CCOC(=O)Cc1csc(NC(=O)Nc2cccs2)n1	CHO-K1 Ca ag 16.2
O=C(c1ccccc1)N1CCN(S(=O)(=O)c2ccccc2)CC1	CHRM1 antagonist 102
Cc1cc(N2CCOCC2)nc(NCc2ccccc2)n1	CHO-K1 Ca ag 16
COc1ccc(CN(C)S(=O)(=O)c2nnc(NC(=O)c3cccc(F)c3)s2)cc1	CHO-K1 Ca antag 24
CCOc1ccc(CN2CCC(Cc3ccccc3)CC2)cc1	CHRM1 antagonist 58.5
Cc1ccc(S(=O)(=O)N(CC(=O)Nc2ccccc2C(=O)O)c2ccccc2)cc1	CHO-K1 Ca ag 15.8
COc1ccc(OC)c(CC(=O)Nc2ccc3c(c2)c(=O)n(C)n3Cc2cccc(C(F)(F)F)c2)c1	none
O=C1CC(=C(c2ccccc2)c2ccccc2)C(=O)N1CCCCN1CCN(c2ccccc2)CC1	CHRM1 antagonist 72.8
COc1ccc(S(=O)(=O)N(C)c2ccc(C(=O)N3CCC(C(N)=O)CC3)cc2)cc1OC	CHO-K1 Ca antag 25
CN[C@H]1C[C@@H](c2ccccc2)N(C(C)=O)C[C@H]1CO	none
CC(C)(C)S(=O)N1Cc2cc(C(=O)NCC(F)(F)F)nc(-c3cccc(-c4cccc(F)c4)c3)c2[C@H]1CCO (stereo partly drawn)	none
COCC(=O)Oc1cc(-c2ccc(C)cc2C)c(OC(=O)COC)c(-c2ccc(C)cc2C)c1	none
O=C1CN(C(=O)c2cc3ccccc3oc2=O)C(c2ccccc2)c2cc(F)ccc2N1 (stereo not drawn)	none
CC(=O)c1ccc(NC(=S)N(CCCN(C)C)Cc2ccccc2)cc1	CHRM1 antagonist 43.9
O=C1[C@H]2[C@@H](c3ccccc3)N[C@]3(CCCN(Cc4ccc(Br)cc4)C3=O)[C@H]2C(=O)N1Cc1ccccc1	none
Cc1ccc(NS(=O)(=O)c2ccc(-n3cccn3)cc2)cc1C	CHRM1 antagonist 28
CCC(=O)N1CCC1(C)C(=O)Nc1ccc(Cl)c(Cl)c1 (stereo not drawn)	none
CCOC(=O)C1CCN(Cc2ccc(OCc3ccccc3)cc2)CC1	CHRM1 antagonist 49.3
c1cnc2c(-c3ccc4nccn4c3)cccc2c1	none
COCCNC(=O)CCc1nnc(C2(c3ccc(Cl)cc3)CCC2)o1	CHO-K1 Ca ag 15.8
CC(C)=CCCC(C)NC(=O)NC1CCCCC1 (stereo not drawn)	CHO-K1 Ca antag 24.6 (no result: CHRM1 antagonist)
Cc1ccc(CN2CC(N3CC=CC3)CS2(=O)=O)cc1 (stereo not drawn)	none
